From PubChem BioAssay (EPA / NIEHS) come the findings set out here.

As usually defined, the AC50 is the midpoint of the concentration-response curve, whichever way the signal moves.

Each structure is given as a SMILES string. Values joined by “and” are separate entries in the source; they are usually repeats but may differ in a detail not shown here. Identical values can stand only once. Results filed as inconclusive are left out. Active and inactive are the calls of the source. How the source made its calls: active means hit-call score of the fitted dose curve at least 0.9, where 1 is the maximum; inconclusive means response in the unintended direction; inactive means score below 0.9.

In the first test the target is Cellular tumor antigen p53 (Homo sapiens) (UniProt P04637). Briefly: TOX21_p53_BLA_p2_ratio: Tox21 HCT-116 p53 Agonism Beta-lactamase Assay, Ratio, Phase 2 (AID 2283592). In short, it runs like this: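 In this cell-based reporter format, HCT116 cells were dosed with chemicals delivered from DMSO by 217-fold dilution and incubated 16 h at 37C. Emission at 460 and 530 nm after 2 h CCF4-AM loading provided the ratio, fitted upward versus DMSO.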
Chain of Cellular tumor antigen p53 (Homo sapiens) (P04637 whole entry, looked up): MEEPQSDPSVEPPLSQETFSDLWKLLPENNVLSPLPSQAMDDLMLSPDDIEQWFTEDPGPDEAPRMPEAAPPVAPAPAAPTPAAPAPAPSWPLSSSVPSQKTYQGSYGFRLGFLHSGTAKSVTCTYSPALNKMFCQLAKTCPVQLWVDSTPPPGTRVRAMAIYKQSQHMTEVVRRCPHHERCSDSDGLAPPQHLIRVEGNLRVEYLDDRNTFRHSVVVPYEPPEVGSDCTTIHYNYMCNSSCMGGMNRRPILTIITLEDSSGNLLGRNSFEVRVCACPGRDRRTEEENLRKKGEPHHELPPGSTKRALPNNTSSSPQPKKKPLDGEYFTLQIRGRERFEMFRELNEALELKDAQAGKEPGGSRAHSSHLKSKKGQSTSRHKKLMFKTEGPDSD
With `OC12N=C(c3ccccc3)SC1Cc1cc(Cl)ccc12` (stereo not drawn), the AC50 is 71.5 µM (active). As to `Oc1ccc2ccccc2c1`, the result was inactive.

Regarding `CCCCCCCCN(C)CCCCCCCC`, the outcome was inactive. Same read-out and setting: the same measure for `Cc1oc2c(NC(=O)c3c(Cl)cccc3Cl)cccc2c1C(C)(C)O`: “inactive”; for `CCCCCCCC[Si](OCC)(OCC)OCC`: “inactive”; for `Clc1cc(Cl)c2c(c1)N=C1CCCCCN1C2`: “inactive”. Still for that read-out and setting: the same measure for `c1ccc2ccccc2c1`: “inactive”; for `C[C@]12CC[C@@H]3c4ccc(O)cc4CC[C@H]3[C@@H]1CCC2=O`: “inactive”; for `O=C(O)Cn1c(=O)n(Cc2ccc(Br)cc2F)c(=O)c2ccc(Cl)cc21`: “inactive”. With `O=c1[nH]sc2ccccc12`, the result was inactive. The same measure, in the same setting: the same measure for `CCCCCCCCCCCO`: “inactive”.

Turning to `CN(C)c1ccc(C(=C2C=CC(=[N+](C)C)C=C2)c2ccc(N(C)C)cc2)cc1`, the AC50 is 33.6 µM (active) and 32.8 µM (active) and 7.06 µM (active). Consider `CCO[Si](CCCNC(N)=O)(OCC)OCC`, for which the outcome was inactive. With `Cc1ncc(CO)c(CO)c1O`, the outcome was inactive. Consider `CCOC(=O)O[C@H](C)OC(=O)c1ccc2c(c1)cc(C(=O)NC1CCN(C(C)C)CC1)n2Cc1cc(-c2ccc(Cl)s2)on1`, for which the AC50 was 27.9 µM (active). `CC(O)CC(C)(C)O` (stereo not drawn): the outcome was inactive. For `C[C@]12CC[C@@H]3c4ccc(O)cc4CC[C@H]3[C@@H]1CC[C@H]2O`, the concentration at half-maximal activity (AC50) is 15.9 µM (active).

As to `c1ccc(C[n+]2cccc3ccccc32)cc1`, the result was inactive.

As to `CC(C)(C)c1cc(/C=C2\SC(N)=NC2=O)cc(C(C)(C)C)c1O`, the AC50 is 50.7 µM (active). For the molecule `CC[C@H](NC(=O)c1cc(F)ccc1NS(=O)(=O)c1cccc2cccnc12)c1ccccc1`, the result was inactive. The same measure, in the same setting: the same measure for `Cc1ccc(C(C)C)cc1`: “inactive”; for `CCCCOC(=O)CC(CC(=O)OCCCC)(OC(C)=O)C(=O)OCCCC`: “inactive”; for `CCCCCCCCCCCCO`: “inactive”.

As for `OCCO`, the outcome was inactive. On to `CCCC(=O)OCCC(C)C`, for which the result was inactive. Same read-out and setting: the same measure for `O=c1ccc2ccccc2o1`: “inactive”. On the same count and under the same terms, the same measure for `O=C(O)c1ccccc1-n1cc(C(=O)O)c(=O)c2cc(Nc3c(F)cc(F)cc3Cl)c(Cl)cc21`: “inactive”; for `Cc1cc2c(cc1C(F)(F)F)N(C(=O)Nc1ccc(Oc3cccnc3C)nc1)CC2`: “inactive”.

As to `CC[C@@H]1C[C@H](N(Cc2cc(C(F)(F)F)cc(C(F)(F)F)c2)C(C)=O)c2cc(C(F)(F)F)ccc2N1C(=O)OC(C)C`, the result was inactive. On the same count and under the same terms, the same measure for `O=C1O[C@H]([C@@H](O)CO)C(O)=C1O`: “inactive”. The same measure, in the same setting: the same measure for `Cc1occc1C(=O)Nc1ccc(C(=O)N2CCC(F)(F)/C(=C\C(=O)N3CCC(N4CCCCC4)CC3)c3ccccc32)cc1`: “inactive”.

For the molecule `CC(C)(O)c1ccc(CNC(=O)c2cccnc2Oc2ccc3nonc3c2)cc1`, the outcome was inactive. As for `CN1C(=O)CC[C@H]1c1cccnc1`, the outcome was inactive. Still for that read-out and setting: the same measure for `O=C=NCCCCCCN=C=O`: “inactive”; for `O=C(O)c1ccccc1C(=O)OCc1ccccc1`: “inactive”.

System in a further test: not listed separately
Briefly: TOX21_p53_BLA_p3_viability: Viability Assessment in the Tox21 HCT-116 p53 Agonism Beta-lactamase Assay, Phase 3 (AID 2283593).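 Further: cells exposed to compound for 16 h before reading.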 In a few lines:
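HCT116 cells, 4000/well, dosed 5 h after plating by pin transfer (217-fold dilution from DMSO stock) and incubated 16 h at 37C, 5% CO2. Viability read as ATP luminescence with CellTiter-Glo after 30 min at room temperature.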
Regarding `COc1cccc([C@H](O)C2CCN(CCc3ccc(F)cc3)CC2)c1OC`, the call was inactive.

For the molecule `CCCCCCCCN(C)CCCCCCCC`, the molecule was classed as inactive. Turning to `Cc1oc2c(NC(=O)c3c(Cl)cccc3Cl)cccc2c1C(C)(C)O`, the outcome was inactive. On the same count and under the same terms, the same measure for `CCCCCCCC[Si](OCC)(OCC)OCC`: “inactive”. Still for that read-out and setting: the same measure for `Clc1cc(Cl)c2c(c1)N=C1CCCCCN1C2`: “inactive”.

On to `c1ccc2ccccc2c1`, for which the result was inactive.

For the molecule `O=C(O)Cn1c(=O)n(Cc2ccc(Br)cc2F)c(=O)c2ccc(Cl)cc21`, the result was inactive. On the same count and under the same terms, the same measure for `O=c1[nH]sc2ccccc12`: “inactive”.

As for `CCCCCCCCCCCO`, the outcome was inactive.

In the case of `CN(C)c1ccc(C(=C2C=CC(=[N+](C)C)C=C2)c2ccc(N(C)C)cc2)cc1`, the AC50 was 56.6 µM (active) and 17.3 µM (active) and 20.4 µM (active). As to `CCO[Si](CCCNC(N)=O)(OCC)OCC`, the call was inactive.

Take `Cc1ncc(CO)c(CO)c1O`: the result was inactive.

Regarding `CCOC(=O)O[C@H](C)OC(=O)c1ccc2c(c1)cc(C(=O)NC1CCN(C(C)C)CC1)n2Cc1cc(-c2ccc(Cl)s2)on1`, the half-maximal activity concentration (AC50) was 55.8 µM (active). Consider `CC(O)CC(C)(C)O` (stereo not drawn), for which the molecule was called inactive. On the same count and under the same terms, the same measure for `CC1=CC(=O)/C(=C(/C)O)C(=O)O1`: “inactive”; for `C[C@]12CC[C@@H]3c4ccc(O)cc4CC[C@H]3[C@@H]1CC[C@H]2O`: “inactive”; for `c1ccc(C[n+]2cccc3ccccc32)cc1`: “inactive”.

In the case of `CC(C)(C)c1cc(/C=C2\SC(N)=NC2=O)cc(C(C)(C)C)c1O`, the molecule was called inactive. Still for that read-out and setting: the same measure for `CC[C@H](NC(=O)c1cc(F)ccc1NS(=O)(=O)c1cccc2cccnc12)c1ccccc1`: “inactive”. Still for that read-out and setting: the same measure for `Cc1ccc(C(C)C)cc1`: “inactive”.

For `CCCCCCCCCCCCO`, the molecule was classed as inactive. The same measure, in the same setting: the same measure for `OCCO`: “inactive”; for `Cc1cc2c(cc1C(F)(F)F)N(C(=O)Nc1ccc(Oc3cccnc3C)nc1)CC2`: “inactive”; for `O=C1O[C@H]([C@@H](O)CO)C(O)=C1O`: “inactive”. The same measure, in the same setting: the same measure for `Cc1occc1C(=O)Nc1ccc(C(=O)N2CCC(F)(F)/C(=C\C(=O)N3CCC(N4CCCCC4)CC3)c3ccccc32)cc1`: “inactive”; for `CN1C(=O)CC[C@H]1c1cccnc1`: “inactive”; for `O=C=NCCCCCCN=C=O`: “inactive”.

Take `O=C(O)c1ccccc1C(=O)OCc1ccccc1`: the outcome was inactive.
